From PubChem BioAssay (NCI) come the findings set out here.

The panel holds about 83,000 compounds, 20% with a hit somewhere; the sample as a whole holds those more often.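 Results are percent growth after 48 hours of single-concentration exposure. 100 means growth as in untreated cells, lower positive values show inhibition; negative values down to -100 show cell death.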 Values without a mark were called inactive. Calls of active or inactive are those of the source. How the source made its calls: active means growth percent below 10; inactive means the rest.

Test in all cases: NCI-60 one-dose screen, 48 h (100 = growth as untreated, 0 = no growth, -100 = all killed)
Details in all cases: 10 µM

Assay [1] deals with NCI-H23 lung.
Assay [2] relates to NCI-H226 lung.
In assay [3] the test system is HOP-62 NSCLC.
The subject of assay [4] is NCI-H460 lung.
The test system of assay [5] is HOP-92 NSCLC.
For assay [6], the system named is A549/ATCC NSCLC.
For assay [7], the system named is 786-0 renal.
Assay [8] concerns COLO 205 colon.
Assay [9] relates to DU-145 prostate.
In assay [10] the test system is K-562 leukemia.
The test system of assay [11] is MDA-MB-231 breast.
The test system of assay [12] is RXF 393 renal.
Assay [13] has as its system SF-268 CNS.
For assay [14], the system named is SF-295 CNS.
For assay [15], the system named is SF-539 CNS.
Assay [16] relates to UACC-257 melanoma.
In assay [17] the test system is M14 melanoma.
The test system of assay [18] is NCI-H522 lung.
The subject of assay [19] is MALME-3M melanoma.

With `COc1ccc2c(c1)C(CC(=O)NN)CCC2` (centres undefined), the growth in [1] is 92.7%; in [2] it was 101%; in assay [3], 106%; in [4] it was 109%; in assay [5] it was 93.7%; in assay [6], 93.4%. Also, the growth in [7] was 109%; in assay [8], 113%; in [9] it was 114%; in [10], 94.3%; in assay [11], 101%; in assay [12] it was 115%. For the same molecule, the growth was 96.3% in assay [13]; 109% in [14]; 100% in assay [15]; 90.5% in [16]; 104% in [17].
As to `CS(=O)(=O)c1nccc(-c2c(-c3cccc(OCc4ccc(F)cc4)c3)nc3sccn23)n1`, the growth in assay [1] was 53%; in assay [2] it was 55.5%; in assay [3], 90.1%; in [4], 98.8%; in [18] it was 24.4%; in assay [6], 104%. Also, the growth is 79.5% in assay [7]; 91.2% in assay [8]; -53.8% (active) in assay [9]; 47.3% in assay [10]; 60.4% in [19]; 77.5% in [11]. Also, the growth in assay [12] is 79.6%; in assay [13] it was 90.2%; in [14], 105%; in assay [15] it was 104%; in [16], 17%; in [17] it was 71.2%.
Take `CN(C)c1nc(N)c2nccnc2n1`: the growth was 87.9% in [1]; 105% in [2]; 111% in assay [3]; 108% in [4]; 101% in [5]; 99.6% in assay [6]. In addition, the growth was 109% in assay [7]; 100% in assay [8]; 108% in assay [9]; 128% in assay [10]; 108% in [11]; 115% in assay [12]. Also, the growth is 101% in assay [13]; 84.4% in assay [14]; 105% in assay [15]; 111% in assay [16]; 117% in assay [17].
For `CN1C(=O)C2(Nc3cc(Cl)ccc3S2)c2cc(Cl)ccc21` (centres undefined), the growth was 82.7% in [1]; 80% in assay [2]; 101% in assay [3]; 95.2% in [4]; 95.2% in assay [18]; 97.3% in assay [6]. Also, the growth in assay [7] was 102%; in assay [8] it was 93.2%; in assay [9], 104%; in assay [10], 75.4%; in assay [19], 113%; in assay [11], 69.3%. Besides, the growth in [12] was 106%; in assay [13] it was 93.8%; in [14] it was 99.3%; in assay [15], 106%; in assay [16], 101%; in [17], 102%.
With `COc1ccccc1N1CCCSC1=Nc1ccccc1`, the growth is 104% in [1]; 107% in [2]; -5.39% (active) in [3]; 99.7% in [4]; 68.4% in assay [5]; 71.9% in assay [18]. The growth in [6] is 99.2%; in assay [8], 104%; in [9] it was 99.7%; in assay [10] it was 78.4%; in [11] it was 101%; in [13], 99%. Also, the growth was 80.2% in assay [14], 98.9% in [15], 43.7% in assay [16] and 63.3% in assay [17].
As for `O=C(N/N=C/c1ccc([N+](=O)[O-])cc1)c1ccccc1Nc1cccc(C(F)(F)F)c1`, the growth in assay [1] was 91.2%; in [2], 95.2%; in [3] it was 89.4%; in [4], 115%; in assay [5], 61%; in assay [18], 88.8%. Also, the growth in [7] was 73%; in assay [8], 131%; in [10], 107%; in [11], 80.5%; in assay [13], 98.4%; in [14] it was 105%. Moreover, the growth in assay [15] is 60.7%; in assay [16] it was 95.5%; in assay [17], 86.4%.
Turning to `CSc1nc(S(C)(=O)=O)nc2[nH]c(=O)[nH]c12`, the growth was 98.8% in assay [1]; 101% in [2]; 98.2% in [3]; 116% in assay [4]; 97.5% in assay [5]; 106% in assay [6]. Also, the growth is 107% in assay [7]; 106% in [8]; 116% in assay [9]; 108% in [10]; 89.7% in assay [11]; 110% in assay [12]. The growth was 101% in assay [13], 99.1% in assay [15], 105% in [16] and 96.7% in [17].
With `CCN(CC)CCN1c2nc3ccccc3cc2Sc2cc3ccccc3nc21`, the growth in [1] is -5.59% (active); in [2], -10.6% (active); in [3] it was 12.8%; in assay [4] it was -95.2% (active); in assay [5], -12.9% (active); in assay [18], -69.4% (active). Further, the growth in assay [7] is -40% (active); in [8] it was -73.9% (active); in [10] it was -69.1% (active); in [11] it was -0.0354% (active); in [13], 12.2%; in assay [14], -49.2% (active). In addition, the growth in [15] is -100% (active); in assay [16] it was 8.34% (active); in assay [17], -65% (active).
For `CNC(=O)c1cn(C2CC2)c2cc(N3CCN(C(=O)c4cc(OC)c(OC)c(OC)c4)CC3)c(F)cc2c1=O`, the growth in assay [1] is 93.7%; in assay [2], 93%; in assay [3] it was 90.8%; in assay [4], 106%; in assay [18] it was 90%; in assay [6], 94.6%. The growth in assay [7] is 93.4%; in assay [8], 105%; in assay [9] it was 104%; in assay [10], 104%; in assay [19] it was 103%; in [11], 98.2%. For the same molecule, the growth in assay [12] is 112%; in assay [13] it was 96.8%; in assay [14], 98%; in assay [15] it was 98.9%; in [17], 109%.
